Results on 8 compounds are retold here after PubChem BioAssay (NCI).

About 83,000 compounds went through this panel and 20% of them were active in at least one assay; those are over-represented in the sample as a whole.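 Values shown are percent growth following 48 h exposure of cells in 96-well plates to a single concentration of compound; below 10 was considered active.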 A number with no mark means an inactive call. The source made the active and inactive calls.

Experiment in all cases: NCI-60 one-dose screen, 48 h (100 = growth as untreated, 0 = no growth, -100 = all killed)
In assay [1] the test system is NCI-H23 lung. The settings on record: 10 µM unless noted.
Assay [2] has as its system NCI-H226 lung. The settings on record: 10 µM unless noted.
Assay [3] concerns NCI-H322M lung. The settings on record: 10 µM unless noted.
Assay [4] has as its system HOP-62 NSCLC. The settings on record: 10 µM unless noted.
In assay [5] the test system is NCI-H460 lung. The settings on record: 10 µM unless noted.
Assay [6] relates to HOP-92 NSCLC. The settings on record: 10 µM unless noted.
Assay [7] relates to NCI-H522 lung. The settings on record: 10 µM unless noted.
In assay [8] the test system is A549/ATCC NSCLC. The settings on record: 10 µM unless noted.
The test system of assay [9] is 786-0 renal. The settings on record: 10 µM unless noted.
The test system of assay [10] is COLO 205 colon. The settings on record: 10 µM unless noted.
Assay [11] relates to DU-145 prostate. The settings on record: 10 µM unless noted.
Assay [12] relates to MALME-3M melanoma. The settings on record: 10 µM unless noted.
The test system of assay [13] is MDA-MB-231 breast. The settings on record: 10 µM unless noted.
Assay [14] concerns RXF 393 renal. The settings on record: 10 µM unless noted.
Assay [15] has as its system SF-268 CNS. The settings on record: 10 µM unless noted.
The subject of assay [16] is SF-295 CNS. The settings on record: 10 µM unless noted.
The test system of assay [17] is SF-539 CNS. The settings on record: 10 µM unless noted.
The test system of assay [18] is UACC-257 melanoma. The settings on record: 10 µM.
Assay [19] relates to M14 melanoma. The settings on record: 10 µM unless noted.
In assay [20] the test system is K-562 leukemia. The settings on record: 10 µM unless noted.

On to `CS(=O)c1nccc(-c2c(-c3ccc(F)c(OCCc4ccccc4)c3)nc3sccn23)n1` (centres undefined), for which the growth in [1] was 86.1%; in assay [2] it was 102%; in assay [3], 76.7%; in assay [4], 98.2%; in [5] it was 57.3%; in [6], 77%. Also, the growth in assay [7] is -79.1% (active); in [8] it was 109%; in [9], 104%; in assay [10], 80.7%; in [11] it was 4.08% (active); in [12], 87.5%. In addition, the growth in [13] is 84.7%; in assay [14], 98.5%; in assay [15] it was 101%; in [16], 101%; in assay [17], 95.9%; in assay [18], 28.5%.

For the compound `CS(=O)(=O)c1ccc2c(c1)c1c(n2C(=O)c2ccc(Cl)cc2)CCCC1`, the growth in [1] is 45%; in [2], 60.9%; in assay [3], 43.8%; in [4] it was 43.1%; in assay [5], 12.3%; in [6] it was 35%. Also, the growth in assay [7] was -44.2% (active); in [8], 50.6%; in [9], 43.6%; in assay [10], -1.12% (active); in assay [11], 36%; in assay [12] it was 43.7%. The growth in assay [13] is 39.9%; in [14] it was -12.1% (active); in assay [15], 62.1%; in assay [16], 22.5%; in [17], 1.96% (active); in assay [18] it was 56.8%. Further, in [19], the growth is 28.8%.

As to `COc1ccc(-c2cc(-c3cccc4ccccc34)n3c(n2)nc2ccccc23)cc1`, the growth was 62.2% in assay [1]; 49.1% in assay [2]; 73.5% in assay [3]; 26% in [4]; 13.5% in assay [5]; 38.4% in [6]. The growth in assay [7] was 50.3%; in assay [8] it was 29%; in assay [9] it was 36.5%; in assay [10], 74%; in [11], 37.8%; in [20] it was 37.2%. The growth in assay [12] was 32.4%; in assay [13], 78.2%; in assay [15], 46.6%; in [16], 20.2%; in assay [17], 45.7%; in assay [18] it was 68.8%. In assay [19], the growth is 52.1%.

For the compound `COCCOc1ccc(-c2csc(NC(C)=O)n2)cc1NS(=O)(=O)c1cccc2c(N(C)C)cccc12`, the growth in assay [1] was 104%; in [2], 84.9%; in [3] it was 92.6%; in assay [4] it was 102%; in assay [5], 100%; in [6], 58.6%. The growth in assay [7] is 85.2%; in assay [8], 98.3%; in assay [9], 95.8%; in assay [10], 94.5%; in [11], 98.3%; in assay [12], 83.9%. Moreover, the growth is 80.2% in assay [13]; 91.7% in [14]; 96.2% in assay [15]; 95.9% in assay [16]; 90.9% in assay [17]; 94% in assay [19].

Turning to `C=CCn1c(SCC(=O)Nc2cccc(C(=O)/C=C/c3cccc([N+](=O)[O-])c3)c2)nc2ccccc2c1=O`, the growth in assay [1] was 89.3%; in assay [2], 83.6%; in [3], 95.4%; in assay [4], 108%; in [5], 93.4%; in [6], 82.1%. Besides, the growth in assay [7] was 89.3%; in assay [8], 94.1%; in [9], 94.8%; in assay [10] it was 117%; in [11], 94.1%; in assay [12], 90.1%. In addition, the growth was 90.1% in assay [13]; 84.6% in assay [14]; 92.5% in [15]; 93.5% in [16]; 96.7% in assay [17]; 99.3% in [18]. The growth in assay [19] was 84.2%.

Take `N#Cc1ccc(S(=O)(=O)Nc2ccc(-c3cnc(N)[nH]3)cc2)cc1`: the growth in assay [1] was 99.1%; in assay [2] it was 96.4%; in assay [3] it was 97.4%; in assay [4], 105%; in assay [5], 103%; in assay [6] it was 100%. For the same compound, the growth in [7] is 94%; in assay [8], 98.4%; in [9], 100%; in assay [10] it was 105%; in [11] it was 107%; in assay [12] it was 98%. Moreover, the growth was 100% in assay [13]; 102% in assay [14]; 105% in [15]; 96.9% in assay [16]; 98.7% in assay [17]; 98.2% in assay [18]. Besides, the growth in assay [19] is 99.9%.

As to `Cn1cc(-c2nn3c(=O)cc(-c4ccccc4)nc3s2)c2cc(F)ccc21`, the growth was 59.7% in assay [1]; 46.4% in assay [2]; 65.6% in [3]; 45% in [4]; 15.5% in assay [5]; -3.43% (active) in assay [6]. Moreover, the growth in assay [7] is -37.4% (active); in assay [8], 36.7%; in assay [9], 82.5%; in assay [10], 44.8%; in assay [11], 66.6%; in assay [12] it was 22.7%. For the same compound, the growth was 58.3% in assay [13]; 45.9% in [14]; 78.4% in assay [15]; 34.7% in [16]; 49.9% in [17]; 46.6% in [19].

For the compound `Cn1c2ccccc2c2c3c(c4c5ccc(Br)cc5oc4c21)C(=O)N(O)C3=O`, the growth was 80% in assay [1]; 70.9% in [2]; 96.8% in [3]; 59.8% in assay [4]; 42.3% in assay [5]; 81.6% in [6]. In addition, the growth in assay [7] is 48.7%; in [8], 85.6%; in assay [9], 89.8%; in assay [10] it was 86.7%; in assay [11] it was 86.1%; in [20], 61.7%. Also, the growth is 113% in assay [12]; 94.5% in [13]; 78.6% in assay [15]; 53.4% in assay [16]; 96.2% in [17]; 94.2% in assay [18]. Moreover, the growth in [19] is 89.3%.
